Shn3 3UTR inh: reduction of Shn3 3'UTR firefly luciferase signal, primary screen, Schnurri-3 inhibitor project, cell-based, Clone20 osteoblasts, set 2; Clone20 osteoblast Shn3 3'UTR firefly luciferase, 24 h; inhibition, % at 12.5 µM; 0.52% of 360,000 active; AID 588674, 2011;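 active = mean inhibition of at least 75% with every replicate also reaching 75%; inconclusive = mean inhibition at least 75% but some replicate below; inactive = mean inhibition below 75%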;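 note: 0% = median of neutral control wells and 100% = pilot-screen positive control compound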
KKLEB cytotox: cytotoxicity in KKLEB CF airway cells, primary screen, cytotoxicity control for CF NF-kB inhibitor project, cell-based, uHTS, fluorescence assay plates | AID 602141, 2011 | KKLEB CF airway cells viability, ATPlite luminescence, overnight; hits give low values; cells stimulated with P. aeruginosa culture filtrate | activity change (cytotoxicity), % at 5 µM | 0.36% of 360,000 active;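 active = corrected activity change at or below -50% at 5 µM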
HIF-2a inh: HIF-2a reporter inhibitors, primary screen, luminescence, 786-0 RCC cells; 786-0 RCC cells HIF-2a reporter, luciferase luminescence, overnight; inhibition, % at 18.8 µM; 0.72% of 360,000 active;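 active = inhibition of the luminescence signal of 40% or more relative to plate controls, in a single-dose primary screen at 18.75 µM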
Peg3 prom inh: Peg3 promoter-driven luciferase inhibitors, primary screen, cell-based, HeLa, luciferase luminescence. AID 588405, 2011. 1.7% of 360,000 active. inhibition, % at 20 µM. HeLa PEG-Prom luciferase reporter, overnight;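 active = inhibition of at least 50% at 20 µM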
CF NFkB inh: inhibitors of PAF-induced NF-kB signaling, primary screen, cell-based, GFP fluorescence, uHTS. AID 588850, 2011. KKLEB NF-kB-GFP reporter, GFP fluorescence overnight. inhibition, % at 5 µM. 0.86% of 360,000 active;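 active = at least 50% inhibition at 5 µM, scaled per plate between neutral and stimulator controls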;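 note: PAF is a Pseudomonas aeruginosa culture filtrate used as stimulus; plate controls were PAF-stimulated DMSO wells for no effect and unstimulated DMSO wells for full effect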
Mdm2-MdmX confirm: retested Mdm2-MdmX interaction blockers, confirmation, cell-based, luminescence, single concentration, set 2; 99% of 740 active; inhibition, % at 8 µM; SaOS-2 split-luciferase Mdm2/MdmX complementation; shares compounds with HIF-2a inh;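 active = mean inhibition of the luminescence signal across two replicates at or above 26 percent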
Target sequence (O15151 whole entry, looked up): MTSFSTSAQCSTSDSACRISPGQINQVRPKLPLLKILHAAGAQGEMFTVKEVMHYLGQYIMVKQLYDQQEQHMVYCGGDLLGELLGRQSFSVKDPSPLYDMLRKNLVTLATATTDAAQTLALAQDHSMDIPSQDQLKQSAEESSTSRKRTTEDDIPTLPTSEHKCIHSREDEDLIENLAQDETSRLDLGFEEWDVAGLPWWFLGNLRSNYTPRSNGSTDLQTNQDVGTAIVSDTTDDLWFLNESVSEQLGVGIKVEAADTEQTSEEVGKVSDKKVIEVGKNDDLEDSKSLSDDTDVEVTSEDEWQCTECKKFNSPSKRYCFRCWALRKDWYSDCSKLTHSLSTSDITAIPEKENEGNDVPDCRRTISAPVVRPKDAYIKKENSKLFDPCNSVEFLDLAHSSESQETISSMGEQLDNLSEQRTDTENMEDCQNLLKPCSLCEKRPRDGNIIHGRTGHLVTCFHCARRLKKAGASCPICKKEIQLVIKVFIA
Target sequence (Q00987 whole entry, looked up): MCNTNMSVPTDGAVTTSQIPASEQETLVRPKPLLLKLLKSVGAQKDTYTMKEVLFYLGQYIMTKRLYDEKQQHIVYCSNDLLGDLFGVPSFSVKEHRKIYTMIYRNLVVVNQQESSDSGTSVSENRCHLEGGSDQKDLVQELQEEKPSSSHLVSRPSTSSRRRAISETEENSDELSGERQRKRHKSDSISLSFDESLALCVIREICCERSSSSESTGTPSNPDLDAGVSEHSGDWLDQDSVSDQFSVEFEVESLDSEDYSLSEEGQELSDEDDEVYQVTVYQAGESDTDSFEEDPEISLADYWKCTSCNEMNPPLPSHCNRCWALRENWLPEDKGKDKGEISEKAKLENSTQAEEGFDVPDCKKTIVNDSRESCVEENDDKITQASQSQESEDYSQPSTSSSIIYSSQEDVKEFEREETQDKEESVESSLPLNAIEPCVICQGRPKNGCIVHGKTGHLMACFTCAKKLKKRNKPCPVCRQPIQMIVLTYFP
HIF-2a conf: HIF-2a reporter inhibitor retest, confirmation, luminescence, 786-0 RCC cells. shares compounds with HIF-2a inh. inhibition, % at 18.8 µM. HIF-2a luciferase reporter luminescence, overnight. 56% of 1,800 active;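 active = mean inhibition across four replicates of at least 40 percent at the single tested concentration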
HIF-1a cs: HIF-1a luciferase reporter signal reduction – MiaPaCa-2 cells, single concentration, counter-screen for HIF-2a inhibitor project, confirmation; shares compounds with HIF-2a inh; MiaPaCa-2 HIF-1a luciferase reporter, desferoxamine, overnight; inhibition, % at 18.8 µM; 72% of 1,800 active; AID 651589, 2012;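 active = mean inhibition of the reporter signal across four replicates at the single tested dose of 50% or more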
Starred values were filed as active, the others as inactive; ? = inconclusive; . = not tested or not shown. Sampled rows, rich in hits. Any-hit rate of the full collection: about 2.6%.

SMILES	Shn3 3UTR inh	KKLEB cytotox	HIF-2a inh	Peg3 prom inh	CF NFkB inh	others
COC(=O)COc1ccc(S(=O)(=O)N2CCN(c3ccc(F)cc3)CC2)cc1	-12	0	46*	-1	8	HIF-2a conf=22;HIF-1a cs=5
Oc1ccc(-c2cc(-c3ccc(O)cc3)nc(-c3ccccc3)n2)cc1	-3	-2	66*	31	-10	HIF-2a conf=-32;HIF-1a cs=104*
O=C(C(=O)N1CCN(CCN2CCOCC2)CC1)c1ccccc1	.	.	0	.	.
N#C/C(=C\c1c(N(Cc2ccccc2)Cc2ccccc2)nc2ccccn2c1=O)C(N)=O	7	-11	30	31	8
Cc1ccc(NC(=O)CSc2ccccc2)cc1S(=O)(=O)N1CCCCC1	11	-17	-16	-2	5
O=C(Nc1ccc(Oc2cccnc2)cc1)c1ccc([N+](=O)[O-])cc1	17	-5	-38	-24	-16
CC(C)(C)OC(=O)N1Cc2ccccc2C[C@H]1C(=O)NCC(=O)Nc1ccc2c(c1)OCCO2	31	0	47*	40	-5	HIF-2a conf=58*;HIF-1a cs=81*
CCCCCCCCCCCCCCCCn1cc[n+](CC(C)=O)c1	84	-67*	56*	96*	67*	HIF-2a conf=64*;HIF-1a cs=106*
CC(C)(C(=O)N1CCC1(C)C(=O)NC1Cc2ccccc2C1)c1ccccc1 (stereo unspecified)	-26	7	21	7	-30
O=C(NN1C(=O)c2ccccc2NC1c1ccco1)c1ccc([N+](=O)[O-])cc1 (stereo unspecified)	3	6	2	-1	-3
COc1ccc(/C=C/C(=O)c2ccc([N+](=O)[O-])o2)cc1OC	.	.	.	.	.	Mdm2-MdmX confirm=99*
CC(CN1CCOCC1)OC(=O)c1ccc(Br)cc1 (stereo unspecified)	8	1	14	1	-10
CCCn1c(N)c(N(CCOC)C(=O)COC(=O)CSc2cc(C)c3ccccc3n2)c(=O)[nH]c1=O	4	-6	7	-10	2
O=C(CN1C2CCCC1CC(NC(=O)c1ccccc1)C2)Nc1nccs1 (stereo unspecified)	-57	8	5	-3	-2
CC(C)NC(=O)CN1C(=O)CSc2ccc(S(=O)(=O)N3CCCC3)cc21	-2	2	4	5	0
CCc1ccc2c(c1)/C(=C/C(=O)c1cccs1)C(=O)N2	80	-24	75*	-24	24	HIF-2a conf=61*;HIF-1a cs=103*
COc1cc(C=CC(=O)c2cc(OC)c(OC)c(OC)c2)cc(OC)c1OC	62	7	59*	71*	24	HIF-2a conf=89*;HIF-1a cs=105*
CCOC(=O)Cn1c(=O)oc2cc(S(=O)(=O)N(C)Cc3ccccc3)ccc21	-5	-4	13	14	-4
O=C(Nc1ccc(OC(F)(F)F)cc1)N1CCN(c2ccnc3cc(Cl)ccc23)CC1	75	-7	43*	26	3	HIF-2a conf=11;HIF-1a cs=45
CCCCCCc1cc2cc(/C(N)=N/NC(=O)c3ccncc3)c(=O)oc2cc1O	17	-2	9	20	22
CCn1ccnc1CN(C)C(=O)C1CCC(=O)N(Cc2cccc(C(F)(F)F)c2)C1 (stereo unspecified)	17	-12	15	-6	23
COc1ccc(CNC(=O)C2Cc3c(-c4cccc(F)c4)ccnc3O2)cc1OC (stereo unspecified)	20	22	6	3	-35
